In PubChem BioAssay AID1671192 (National Center for Advancing Translational Sciences (NCATS), 2021):
Records with an inconclusive call do not appear. Values without a mark were called inactive. Activity calls are given as the source filed them. Calls come from the whole dose curve; as a rule, active = well fitted curve in the direction sought with a large enough effect; inconclusive = small, poorly fitted or top-dose-only effect, or another doubt; inactive = no such curve, though single readings can be large or run the other way.

Target: Polyunsaturated fatty acid lipoxygenase ALOX15 (Homo sapiens) (UniProt P16050)
Assay: Counterscreen qHTS for inhibitors of human arachidonate 12S-lipoxygenase (ALOX12): ALOX15 Assay; note: 0% is about no effect
Details: purified ALOX15 enzyme activity; series mostly up to 110 µM; activity change, negative = inhibition: at the top concentration
Outline: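 Xylenol orange–ferric complex formation, read as the 573 nm to 405 nm absorbance ratio, tracks product from 50 uM arachidonic acid turned over for 30 min at RT. Enzyme is 40 nM ALOX15, pH 7.5 HEPES buffer, compound-preincubated 15 min.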

Chain of Polyunsaturated fatty acid lipoxygenase ALOX15 (Homo sapiens) (P16050 whole entry, looked up): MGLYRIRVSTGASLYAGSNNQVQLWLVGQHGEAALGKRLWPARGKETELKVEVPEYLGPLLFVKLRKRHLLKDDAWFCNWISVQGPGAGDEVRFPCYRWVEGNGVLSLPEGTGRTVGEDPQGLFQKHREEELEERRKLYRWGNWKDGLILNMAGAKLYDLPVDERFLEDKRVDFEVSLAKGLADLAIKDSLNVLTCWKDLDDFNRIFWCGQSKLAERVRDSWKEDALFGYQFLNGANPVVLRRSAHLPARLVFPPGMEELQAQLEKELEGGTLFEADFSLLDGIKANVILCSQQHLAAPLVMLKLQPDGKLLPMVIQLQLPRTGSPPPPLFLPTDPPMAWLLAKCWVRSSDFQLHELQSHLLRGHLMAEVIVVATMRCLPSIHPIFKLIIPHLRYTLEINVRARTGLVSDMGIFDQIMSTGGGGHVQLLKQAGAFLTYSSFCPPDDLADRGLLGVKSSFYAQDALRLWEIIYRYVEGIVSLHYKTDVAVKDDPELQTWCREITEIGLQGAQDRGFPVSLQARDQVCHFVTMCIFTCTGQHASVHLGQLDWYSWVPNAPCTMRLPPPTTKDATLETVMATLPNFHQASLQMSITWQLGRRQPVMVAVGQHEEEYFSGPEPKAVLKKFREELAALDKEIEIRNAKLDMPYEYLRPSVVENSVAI

Structure (SMILES) | outcome | activity change, negative = inhibition
CC(C)(C)OC(=O)N1CC(Nc2ccc(O)cc2)C1 | inactive | –
CCc1nc2c(c(-c3ccc(OC)cc3)n1)CN([S+](=O)([O-])c1cccc(OC)c1)CC2 | – | -24.4%
CC(=O)N1CCC(c2nnc3n2CCNC3)CC1 | – | -21.6% [at 146 µM]
Cn1cccc1CN1CCCCC12Cc1ccccc1CNC2=O (stereo not given) | – | 242% [at 146 µM]
O=C(c1ccccc1)N1CCCC2(CC(c3cccnc3)=NO2)C1 (stereo not given) | – | -15.9% [at 146 µM]
CCOCCCNc1ncnc2c1CN(C1CCCNCC1)C(=O)CN2C (stereo not given) | – | 1.99%
O=C1NCc2ccccc2CC12CCN(Cc1c(F)cccc1F)C2 (stereo not given) | – | -9.7%
c1cncc(CN2CCn3c(nnc3C3CCCNC3)C2)c1 (stereo not given) | – | -7.62% [at 146 µM]
NCCC(=O)N1Cc2ccccc2CC2(CCCCN2CC2CCNCC2)C1 (stereo not given) | – | 12%
COc1ccccc1C(=O)N1CCC(N2Cc3ccccc3C2=O)CC1 | – | -0.704% [at 146 µM]
CC(C)C(=O)N1CCCC2(Cc3ccccc3CN2[S+](=O)([O-])c2ccccc2)C1 (stereo not given) | – | -13.4%
CN(C)CCC(=O)N1Cc2ccccc2CC2(CCCCN2CC2CCOCC2)C1 (stereo not given) | – | -26.4%
Cc1cc(C(=O)N2CCOCC2)c2c(C3CCNCC3)noc2n1 | – | -7.21% [at 146 µM]
O=C(c1ccc(C(F)(F)F)cc1)N1CC(Oc2ccc3c(c2)OCO3)C1 | – | -14.9%
CC(C)NC(=O)N1CNC(=O)C12CCN(C(=O)CN)CC2 | – | -19.6% [at 146 µM]
Cc1cc(Cl)ccc1-c1ccccc1CN | – | 12.3% [at 146 µM]
CN1CC(=O)N(C2CCCNCC2)Cc2c(NCc3ccc4c(c3)OCO4)ncnc21 (stereo not given) | – | 12.4%
CN1CC(=O)N(C2CCCNCC2)Cc2c1ncnc2N1CCC(N2CCCCC2)CC1 (stereo not given) | – | 5.5%
CNC(C)c1ccc(Oc2ccccc2)cc1 (stereo not given) | – | 6.86% [at 146 µM]
CCOc1cccc(CN2CCC3(Cc4ccccc4CNC3=O)C2)c1 (stereo not given) | – | -23.1%
